Bioassay records deposited in PubChem by The Scripps Research Institute Molecular Screening Center.
DAX1 inh-1 – inhibitors of human orphan nuclear receptor DAX1 (NR0B1); HEK293 Gal4-DAX1 luciferase reporter, luminescence; inhibition, % at 6.75 µM; 340,000 compounds, 0.99% hits;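 active means inhibition above the mean over all tested compounds plus 3 SD, cut at about 4.2% in these data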;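 further: 0% = DAX1-transfected cells with DMSO and 100% = empty-vector control cells with DMSO; inhibition shows as a rise in luminescence from relieved DAX1 repression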
Target sequence (P51843 207-470 limits assumed): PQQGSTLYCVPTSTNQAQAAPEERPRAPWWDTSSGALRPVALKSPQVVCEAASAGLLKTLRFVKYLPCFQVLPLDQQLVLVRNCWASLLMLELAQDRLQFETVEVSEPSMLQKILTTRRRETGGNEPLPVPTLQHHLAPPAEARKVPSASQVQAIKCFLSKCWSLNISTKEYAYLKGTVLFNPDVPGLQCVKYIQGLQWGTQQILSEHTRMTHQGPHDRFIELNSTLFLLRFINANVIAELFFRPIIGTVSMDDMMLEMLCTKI
hgDAF12 agonist – agonists of H. glycines DAF-12 nuclear receptor. HEK293 GAL4-hgDAF12 UAS-luciferase reporter, agonist luminescence; normalized to butyrate control. AID 687014. activation, % at 6.8 µM. 370,000 compounds, 1.8% hits;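 active means activation above a cutoff set at the mean of all screened compounds plus 3 SD, cut at about 10% in these data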;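 further: 0% = DMSO wells and 100% = sodium butyrate wells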
DAX1 inh-2 – DAX1 (NR0B1) inhibition, primary screen. HEK293T StAR-luciferase reporter, SF-1/DAX-1 repression relief. inhibition, % at 6.8 µM. 370,000 compounds, 1.1% hits. AID 652010;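 active means inhibition above the mean over all tested compounds plus 3 SD, cut at about 3.6% in these data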;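 further: 0% = DAX-1 cells with DMSO and 100% = cells lacking DAX-1 with DMSO; higher inhibition means more luminescence from relief of DAX-1 repression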
SMARCA2 act – increases SMARCA2 function in MMTV reporter cells | MG213 cells, MMTV-luciferase reporter, dexamethasone, overnight | activation, % at 9.1 µM | 370,000 compounds, 1% hits | AID 652017; in the data active means activation above about 7.8%;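 further: 0% = vehicle wells and 100% = reference activator wells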
hcDAF12 agonist – H. contortus DAF-12 activation, primary screen | AID 652067 | 370,000 compounds, 1.4% hits | activation, % at 6.8 µM | HEK293 hcDAF-12 lit1-tk-luc reporter, luminescence; 0% DMSO, 100% Δ7-dafachronic acid;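 active means activation above the mean of all tested compounds plus 3 SD, cut at about 5.5% in these data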;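 further: 100% = response to 3 µM Δ7-dafachronic acid high control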
ssDAF12 agonist – activators of S. stercoralis DAF-12 nuclear receptor. HEK293 ssDAF-12/GRIP1 lit1-tk-luc reporter, luminescence; % of 3 µM dafachronic acid response. activation, % at 6.8 µM. 370,000 compounds, 1% hits. AID 652126;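 active means activation above the mean over all tested compounds plus 3 SD, cut at about 0.9% in these data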;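 further: 0% = DMSO-only wells and 100% = 3 µM delta7-dafachronic acid wells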
SMARCA2 conf – confirmation of SMARCA2 (BRM) function activators; AID 652260; 3,500 compounds, 30% hits; activation, % at 9.1 µM; MG213 cells, MMTV-luciferase with dexamethasone, luminescence, overnight; MG213 cells expressing E1A, Rb sequestered; DMSO wells 0%, reference activator 100%; shares compounds with SMARCA2 act;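 active means activation above its plate's cutoff, the mean activation of tested wells plus 3 SD, cut at about 7.9% in these data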
VP16 Luc act – activates GAL4-VP16 luciferase, flagging SMARCA2 activator hits | 3,500 compounds, 41% hits | activation, % at 9.1 µM | shares compounds with SMARCA2 act | AID 686939 | HEK293 GAL4-VP16 pG5luc reporter, luciferase luminescence; scaled: DMSO wells 0%, SAHA wells 100%;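 active means activation above the solvent-only control well mean plus 3 SD, averaged across control plates, cut at about 5.2% in these data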
The depositor's hits bear a star. Rows were chosen to be rich in hits. Some 4.8% of all compounds tested hit in one or more screens of this group.

CCOC(=O)c1cnn(-c2cccc(Cl)c2)c1N was read as DAX1 inh-1 1.6, hgDAF12 agonist 7.7, DAX1 inh-2 0.6, SMARCA2 act 9.4*, hcDAF12 agonist 0.8, ssDAF12 agonist -1.0, SMARCA2 conf 5.7 and VP16 Luc act 1.6.
CCOC(=O)C(C)n1nc(/C=C/c2ccc(OC)cc2)ccc1=O (configuration not stated) was read as DAX1 inh-1 0.0, hgDAF12 agonist -1.3, DAX1 inh-2 0.0, SMARCA2 act -3.5, hcDAF12 agonist -0.1 and ssDAF12 agonist -0.9.
NC(=O)c1ncn([C@@H]2O[C@H](CNCc3cccn3-c3ccncc3)[C@@H](O)[C@H]2O)n1 was read as DAX1 inh-1 0.6, hgDAF12 agonist -2.2, DAX1 inh-2 -0.6, SMARCA2 act 8.4*, hcDAF12 agonist -1.5, ssDAF12 agonist -1.2, SMARCA2 conf -0.3 and VP16 Luc act -1.4.
`COC(=O)N1C[C@H](Oc2cccc3ccccc23)[C@H]2C[C@@H]1c1ccccc1O2` gave hgDAF12 agonist -2.2, DAX1 inh-2 -1.1, SMARCA2 act -0.9, hcDAF12 agonist -3.6 and ssDAF12 agonist -1.2.
For O=C(c1cnn(-c2ccccc2)c1)c1cc(F)ccc1O the results were DAX1 inh-1 2.9, hgDAF12 agonist 7.0, DAX1 inh-2 1.1, SMARCA2 act 3.2, hcDAF12 agonist 3.5 and ssDAF12 agonist -0.3.
For CCN(C(=O)COC(=O)/C(C#N)=C/c1ccc(N(C)C)cc1)C1CCS(=O)(=O)C1 (configuration not stated) the results were DAX1 inh-1 3.0, hgDAF12 agonist 2.0, DAX1 inh-2 1.5, SMARCA2 act 8.3*, hcDAF12 agonist 2.4, ssDAF12 agonist -0.7, SMARCA2 conf 6.2 and VP16 Luc act 3.6.
Screening Cn1c(CNc2ccc(O)cc2)nc2ccccc21 returned DAX1 inh-1 0.6, hgDAF12 agonist -1.2, DAX1 inh-2 -0.2, SMARCA2 act -0.4, hcDAF12 agonist -0.3 and ssDAF12 agonist 0.0.
Screening CC/S(=N\S(=O)(=O)c1ccc(C)cc1)c1ccccc1 (configuration not stated) returned DAX1 inh-1 0.1, hgDAF12 agonist 1.8, DAX1 inh-2 0.5, SMARCA2 act 8.1*, hcDAF12 agonist -0.6, ssDAF12 agonist -1.2, SMARCA2 conf -3.7 and VP16 Luc act -1.3.
CCCCNS(=O)(=O)/C=C/c1cc2c(cc1CNC(=O)OC(C)(C)C)OCO2 was read as hgDAF12 agonist 0.1, DAX1 inh-2 -1.3, SMARCA2 act -3.2, hcDAF12 agonist -2.7 and ssDAF12 agonist -0.9.
For COC(=O)c1cc2c(c3c4cc(F)ccc4n(S(=O)(=O)c4cccc(C)c4)c13)C(=O)N(Cc1ccccc1OC)C2 the results were hgDAF12 agonist 0.7, DAX1 inh-2 -0.5, SMARCA2 act -4.2, hcDAF12 agonist -0.5 and ssDAF12 agonist -0.3.
`CN(C)C(=S)NC(=S)Nc1ccc2ccccc2c1` gave DAX1 inh-1 0.2, hgDAF12 agonist 16.8*, DAX1 inh-2 3.0, SMARCA2 act 17.1*, hcDAF12 agonist 11.7*, ssDAF12 agonist 1.3*, SMARCA2 conf -10.8 and VP16 Luc act 34.5*.
Screening COC(=O)CCC(=O)OC1(C)C(=O)C=C2C=C(C3CC3)N(CCc3ccccn3)C=C2C1=O (configuration not stated) returned DAX1 inh-1 1.4, hgDAF12 agonist 0.3, DAX1 inh-2 0.4, SMARCA2 act 0.6, hcDAF12 agonist -0.7 and ssDAF12 agonist -1.1.
CC(=O)Nc1ccc(-c2nc3c(C)cccc3[nH]2)cc1 was read as DAX1 inh-1 0.6, hgDAF12 agonist 9.5, DAX1 inh-2 2.2, SMARCA2 act 12.5*, hcDAF12 agonist 4.0, ssDAF12 agonist 0.3, SMARCA2 conf 19.9* and VP16 Luc act 16.8*.
